Our source for the z-score and composite z-score values is PubChem BioAssay.

Assay [1] can be described thus: optical density shifts of acrAB sulA E. coli – strain DRC41, OD650, 48 h, E. coli filamentation inducer project, primary screen (AID 1152).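 Further: E. coli MC1000 strain DRC41 lacking acrAB efflux pump and sulA.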 The note with it: higher = more signal, called active from +8 up or from −8 down.
Assay [2] is described as follows: probe aLefty1 binding on compound microarray – biochemical, small-molecule microarray, 635/667 nm fluorescence, primary screen (AID 1153).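 Further: score merges spot fluorescence with signal-to-noise ratio from the scanned slide images.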 The conditions noted are these: higher = more signal.
Assay [3] can be described thus: plasmodial surface anion channel blockers, osmotic lysis – cell-based, P. falciparum Indochina, OD700, 1 h, primary screen (AID 1154). The note with it: P. falciparum Indochina infected RBC osmotic lysis, higher = more signal, called active from +8 up or from −8 down.
The nature of assay [4]: plasmodial surface anion channel blockers, osmotic lysis – cell-based, P. falciparum Indochina, OD700, 2 h, primary screen (AID 1155).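 Further: lysis reports solute entry through the parasite surface anion channel PSAC.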 The note with it: P. falciparum Indochina infected erythrocytes, higher = more signal, called active from +8 up or from −8 down.
A short description of assay [5]: changes in parasitized red cell lysis, either direction – P. falciparum Indochina, OD700, 3 h, PSAC antagonist project, primary screen (AID 1156). The note with it: P. falciparum-infected erythrocytes, osmotic lysis, higher = more signal, called active from +8 up or from −8 down.
Assay [6] is described as follows: plasmodial surface anion channel blockers, osmotic lysis – cell-based, P. falciparum Indochina, OD700, 18 h, primary screen (AID 1157). The note with it: P. falciparum Indochina infected erythrocytes, osmotic lysis OD700, 18 h; higher = more signal, called active from +8 up or from −8 down.
Assay [7] can be described thus: S6 kinase pathway phospho-S6 level changes – cell-based, A549, cytoblot, luminescence, serum-stimulated, primary screen (AID 1158).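 Further: serum-stimulated A549 lung adenocarcinoma cells; signal is phosphorylated S6 detected by cytoblot immunostaining with HRP secondary.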 The note with it: 5 h, higher = more signal.
Assay [8] has as its target NADPH oxidase 2 (Homo sapiens) (UniProt P04839). The assay can be described thus: compounds shifting NOX2 Amplex Red fluorescence – cell-based, HEK293-NOX2, PMA-stimulated, NOX inhibitor project, primary screen (AID 1159). Further: test concentration not given here. The conditions noted are these: 45 min, higher = more signal, called active from +8 up or from −8 down.
The target of assay [9] is NADPH oxidase 4 (Homo sapiens) (UniProt Q9NPH5). The assay can be described thus: compounds shifting NOX4 Amplex Red fluorescence – cell-based, HEK293-NOX4, tetracycline-induced, NOX inhibitor project, primary screen (AID 1160). The note with it: HEK293-NOX4, Amplex Red H2O2 fluorescence, 45 min; higher = more signal, called active from +8 up or from −8 down.
The target of assay [10] is NADPH oxidase 5 (Homo sapiens) (UniProt Q96PH1). The assay can be described thus: compounds shifting NOX5 Amplex Red fluorescence – cell-based, HEK293-NOX5, NOX inhibitor project, primary screen (AID 1161). The note with it: HEK293-NOX5, ionomycin, 45 min, higher = more signal.
Assay [11] is described as follows: compound effects on lung adenocarcinoma cell viability – A549, calcein-AM fluorescence, 48 h, basal, profiling panel (AID 1162). Further: test concentration not given here. The conditions noted are these: higher = more signal.
The nature of assay [12]: compound effects on differentiated 3T3-L1 adipocyte viability – cell-based, 3T3-L1 adipocytes, calcein-AM fluorescence, 48 h, basal, profiling panel (AID 1163). Further: test concentration not given here. The note with it: 3T3-L1 adipocytes viability, higher = more signal.
The nature of assay [13]: compound effects on hepatocellular carcinoma cell viability – HepG2, calcein-AM fluorescence, 48 h, basal, profiling panel (AID 1164). Further: test concentration not given here. The note with it: higher = more signal.
Assay [14] in a line: compound effects on multiple myeloma cell viability – MM1S, calcein-AM fluorescence, 48 h, basal, profiling panel (AID 1165).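 Further: viability of MM1S multiple myeloma cells under basal unstimulated conditions; test concentration not given here.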 The note with it: higher = more signal.
Assay [15] can be described thus: calcein-AM signal in unstimulated myeloma cells – cell-based, calcein-AM fluorescence, 48 h, PK04 Diversity Set, profiling panel (AID 1166).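 Further: cells grown under basal conditions without added stimulus; test concentration not given here.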 The conditions noted are these: RPMI8226 myeloma viability, higher = more signal.
The nature of assay [16]: JC-1 mitochondrial signal, unstimulated HepG2 cells – cell-based, JC-1 fluorescence, 24 h, 100 nL compound, profiling panel (AID 1167). Further: test concentration not given here. The conditions noted are these: HepG2 mitochondrial potential, higher = more signal.
A short description of assay [17]: JC-1 mitochondrial signal, unstimulated adipocytes – cell-based, JC-1 fluorescence, 3T3-L1 adipocytes, 24 h, 100 nL compound, profiling panel (AID 1168). Further: test concentration not given here. The note with it: JC-1 mitochondrial fluorescence, higher = more signal, called active from +8 up or from −8 down.
The nature of assay [18]: JC-1 mitochondrial signal, unstimulated myeloma cells – cell-based, JC-1 fluorescence, RPMI8226, 24 h, 100 nL compound, profiling panel (AID 1169). Further: test concentration not given here. The conditions noted are these: JC-1 mitochondrial potential fluorescence, higher = more signal.
Assay [19] can be described thus: JC-1 mitochondrial signal, unstimulated MM1S myeloma – cell-based, JC-1 fluorescence, 24 h, 100 nL compound, profiling panel (AID 1170). Further: test concentration not given here. The note with it: MM1S mitochondrial potential, higher = more signal.
Assay [20] in a line: resazurin metabolic signal in A549 cells – cell-based, resazurin fluorescence, 24 h, PK04 Diversity Set, profiling panel (AID 1171). Further: test concentration not given here. The note with it: A549 viability, higher = more signal, called active from +8 up or from −8 down. (In general: Alamar Blue is a resazurin reagent that responds to reducing activity.)

SMILES strings stand for the structures. Active and inactive are the calls of the source.

Chain of NADPH oxidase 4 (Homo sapiens) (Q9NPH5 whole entry, looked up): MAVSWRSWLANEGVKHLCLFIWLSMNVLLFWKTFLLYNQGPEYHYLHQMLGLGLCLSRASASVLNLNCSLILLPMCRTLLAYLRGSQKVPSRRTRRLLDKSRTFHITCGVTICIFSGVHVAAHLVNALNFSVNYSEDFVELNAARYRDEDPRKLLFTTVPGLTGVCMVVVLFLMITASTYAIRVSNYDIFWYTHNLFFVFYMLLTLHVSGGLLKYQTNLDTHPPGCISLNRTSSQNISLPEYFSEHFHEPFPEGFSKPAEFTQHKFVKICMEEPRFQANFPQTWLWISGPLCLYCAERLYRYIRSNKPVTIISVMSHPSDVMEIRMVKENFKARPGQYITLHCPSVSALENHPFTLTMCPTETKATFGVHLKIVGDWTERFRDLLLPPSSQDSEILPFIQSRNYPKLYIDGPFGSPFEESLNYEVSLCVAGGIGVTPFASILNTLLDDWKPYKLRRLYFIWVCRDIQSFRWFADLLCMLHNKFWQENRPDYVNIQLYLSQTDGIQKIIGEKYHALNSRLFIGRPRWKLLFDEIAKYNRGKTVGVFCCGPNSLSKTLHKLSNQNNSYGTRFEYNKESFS
Chain of NADPH oxidase 2 (Homo sapiens) (P04839 whole entry, looked up): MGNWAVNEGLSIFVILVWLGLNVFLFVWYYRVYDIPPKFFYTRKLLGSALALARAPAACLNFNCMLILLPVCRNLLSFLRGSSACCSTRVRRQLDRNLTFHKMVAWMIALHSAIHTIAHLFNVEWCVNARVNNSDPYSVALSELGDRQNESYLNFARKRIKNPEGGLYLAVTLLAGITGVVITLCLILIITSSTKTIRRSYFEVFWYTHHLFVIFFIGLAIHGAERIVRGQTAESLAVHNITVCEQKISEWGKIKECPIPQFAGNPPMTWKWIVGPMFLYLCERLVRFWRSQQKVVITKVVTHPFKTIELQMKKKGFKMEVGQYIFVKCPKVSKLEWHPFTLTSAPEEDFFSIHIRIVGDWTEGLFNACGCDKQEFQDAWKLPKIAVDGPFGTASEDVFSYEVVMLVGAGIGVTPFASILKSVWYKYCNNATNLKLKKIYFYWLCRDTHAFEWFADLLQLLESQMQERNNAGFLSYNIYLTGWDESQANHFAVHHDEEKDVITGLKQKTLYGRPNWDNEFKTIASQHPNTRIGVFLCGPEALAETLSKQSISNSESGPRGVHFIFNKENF
Chain of NADPH oxidase 5 (Homo sapiens) (Q96PH1 whole entry, looked up): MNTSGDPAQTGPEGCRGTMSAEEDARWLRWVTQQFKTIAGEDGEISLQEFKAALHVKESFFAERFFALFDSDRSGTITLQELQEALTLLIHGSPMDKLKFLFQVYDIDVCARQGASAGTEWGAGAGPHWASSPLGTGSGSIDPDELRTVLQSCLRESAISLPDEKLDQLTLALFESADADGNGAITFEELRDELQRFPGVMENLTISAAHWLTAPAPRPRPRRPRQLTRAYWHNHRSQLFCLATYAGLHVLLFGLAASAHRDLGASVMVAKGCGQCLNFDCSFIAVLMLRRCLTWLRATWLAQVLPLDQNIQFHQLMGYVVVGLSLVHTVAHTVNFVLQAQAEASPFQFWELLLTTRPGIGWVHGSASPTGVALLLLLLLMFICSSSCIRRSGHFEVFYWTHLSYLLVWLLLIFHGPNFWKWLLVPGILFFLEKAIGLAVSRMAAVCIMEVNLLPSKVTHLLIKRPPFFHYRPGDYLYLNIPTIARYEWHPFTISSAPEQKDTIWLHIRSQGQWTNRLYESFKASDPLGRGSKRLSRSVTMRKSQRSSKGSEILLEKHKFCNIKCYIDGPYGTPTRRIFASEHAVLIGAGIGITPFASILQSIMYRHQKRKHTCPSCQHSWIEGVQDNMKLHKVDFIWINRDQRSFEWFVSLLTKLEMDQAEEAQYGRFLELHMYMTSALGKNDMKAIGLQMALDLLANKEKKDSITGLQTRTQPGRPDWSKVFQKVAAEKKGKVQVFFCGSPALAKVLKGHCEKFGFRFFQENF

Consider `COC(=O)CC=C[C@@H](C)[C@@H]1C=C[C@H](O)[C@@H](CO)O1`, for which the z-score is 0.372 (inactive) in [1]; 0.0339 (inactive) in assay [3]; 0.447 (inactive) in assay [4]; -0.27 (inactive) in assay [5]; -0.0707 (inactive) in assay [6]; 0.338 in assay [7]. Also, the z-score in [8] is 0.418 (inactive); in assay [9] it was -0.23 (inactive); in assay [10], 0.576; in [11], -0.864; in assay [12], -1.02; in assay [13] it was -0.008. For the same molecule, the z-score in assay [14] is 0.667; in assay [15], -0.932; in assay [16], 0.295; in assay [17], -0.875 (inactive); in assay [18], -0.229; in [19] it was -0.433. The z-score in [20] is -0.554 (inactive). The same molecule yielded a composite z-score in assay [2] of -0.472.
`CC(=O)OC[C@H]1O[C@H](C#Cc2ccccc2)C=C[C@@H]1OC(C)=O`: the z-score in assay [1] was 0.714 (inactive); in [3] it was 1.12 (inactive); in [4], -0.08 (inactive); in [5], -0.0923 (inactive); in assay [6], -0.219 (inactive); in assay [7], -0.283. The z-score in assay [8] is 1.61 (inactive); in [9], 0.415 (inactive); in [10], 1.54; in assay [11], -0.188; in assay [12], 0.0552; in assay [13], -0.136. The z-score in assay [14] was -3.51; in assay [15] it was -3.71; in assay [16], -1.65; in assay [17] it was 0.458 (inactive); in assay [18], -1.04; in assay [19], -2.48. The z-score in assay [20] is -0.713 (inactive). Moreover, the composite z-score in [2] is -0.234.
`CC(C)C[C@H](NC(=O)CCC1CC(OC(=O)NCc2cccc3ccccc23)CC2(CCCC(COC(=O)NCc3ccccc3)O2)O1)C(=O)NCC(c1ccccc1)c1ccccc1` (stereo not given in full): the z-score in [1] is 0.576 (inactive); in [3], 8.07 (active); in assay [4], 1.33 (inactive); in assay [5], -1.22 (inactive); in assay [6] it was 0.688 (inactive); in assay [7], -0.71. In addition, the z-score was 0.871 (inactive) in assay [8]; 0.194 (inactive) in assay [9]; -0.0969 in assay [10]; -0.375 in [11]; 0.111 in assay [12]; -0.429 in assay [13]. The z-score in assay [14] is -3.53; in assay [15], -0.971; in assay [16], -0.341; in [17] it was 0.922 (inactive); in [18] it was -0.802; in assay [19], -0.715. For the same molecule, in assay [20], the z-score is 0.337 (inactive). This molecule returned a composite z-score in [2] of -0.29.
For the molecule `CO[C@H]1COC(=O)CC=C[C@H](C)[C@@H](OC)COC(=O)[C@@H](C)COC(=O)CC=C[C@@H]1C`, the z-score was -0.513 (inactive) in [1]; -0.435 (inactive) in [3]; 0.106 (inactive) in assay [4]; 0.033 (inactive) in assay [5]; -0.213 (inactive) in assay [6]; -0.0875 in assay [7]. Further, the z-score was -1.46 (inactive) in assay [8]; 0.28 (inactive) in assay [9]; 0.18 in assay [10]; -0.0895 in [11]; 1.19 in assay [12]; 0.389 in assay [13]. The z-score in assay [14] was 0.242; in [15], 0.21; in [16], 0.429; in assay [17], 0.673 (inactive); in [18] it was -0.296; in [19], 1.01. Besides, the z-score in assay [20] is 0.455 (inactive). Further, in assay [2], the composite z-score is -0.193.
As for `CC(C)[C@@H](OCc1ccccc1)[C@H](C)C=NOC[C@@H](O)COCc1ccco1`, the z-score in assay [1] is 0.776 (inactive); in [3] it was 0.726 (inactive); in assay [4], -0.332 (inactive); in [5], -0.302 (inactive); in assay [6] it was -0.0498 (inactive); in assay [7], 0.0388. Besides, the z-score in assay [8] was -0.0623 (inactive); in assay [9], 0.402 (inactive); in assay [10], -0.548; in [11], -0.695; in assay [12] it was 0.0863; in assay [13], -0.893. In addition, the z-score was -1.05 in assay [14]; -1.09 in [15]; -1.83 in assay [16]; -1.25 (inactive) in [17]; -0.298 in assay [18]; -0.368 in [19]. Further, the z-score in assay [20] was -0.185 (inactive). In assay [2], this molecule came in with a composite z-score of -0.866.
